Test results from PubChem BioAssay AID2242 (National Center for Advancing Translational Sciences (NCATS), 2010).
In all, about 200,000 compounds went through this assay and about 720 (0.36%) were called active. Inconclusive results (about 8%) are left out. Calls follow the shape of the dose curve; as a rule, active = well fitted activation curve with a large enough effect; inconclusive = small, poorly fitted or top-dose-only effect, or effect the other way, or another doubt; inactive = flat fitted curve, though single readings scatter. This is one part of the list.

Molecular target: Lysosomal alpha-glucosidase (Homo sapiens) (UniProt P10253)
Experiment: qHTS Assay for Activators of Human alpha-Glucosidase as a Potential Chaperone Treatment of Pompe Disease; also: nearly all actives have a fitted effect of over 80% in size
Details: purified enzyme, 4-MU-alpha-glucoside fluorescence, 20 min; series mostly up to 76.9 µM
Procedure, shortened: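 Fluorogenic assay, 4 nM enzyme, 400 uM 4-methylumbelliferyl-[…], pH 5.0 citrate/phosphate buffer with 0.005% Tween-20, compounds up to 77 uM, 20 min at room temperature. NaOH/glycine stop, Ex 365/Em 440 nm; AC50 from Hill fits.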
Potency is read from the fitted curve at half-maximal effect.

Potency, active:
O=C(Nc1ccc(-c2nc3ccccc3[nH]2)cc1)c1cccc(N2C(=O)CCC2=O)c1 35.5 µM
Cc1cc(N2CCOCC2)nc2cc(O)ccc12 28.2 µM
CCCc1cc(NCCCCO)n2c(nc3ccccc32)c1C#N 35.5 µM
CN(C)c1c2ccccc2nc2c(F)c(F)c(F)c(F)c12 39.8 µM
COC(=O)C1=C(C)NC2=C(C(=O)CCC2)C1c1cccc(C)n1 (stereo not given) 28.2 µM
CN(C)CCCNS(=O)(=O)c1ccc(N2CCC(c3ccc(Cl)cc3)=N2)cc1 35.5 µM
COCCn1c(-c2ccco2)nc2nc3ccccc3nc21 35.5 µM
O=Cc1cn(-c2ccccc2)nc1-c1cc2cc(O)ccc2oc1=O 35.5 µM
CCCN(CCC)CCCNC(=O)c1cc2cc3ccc(OC)cc3nc2o1 28.2 µM
CC(C)CCn1c(N)c(S(=O)(=O)c2cccs2)c2nc3ccccc3nc21 35.5 µM
CCCOc1cc(N(CC)CC)ccc1/C=C(/C#N)c1nc2ccc(C)cc2[nH]1 35.5 µM
O=c1cccc2n1Cc1cc3ccccc3nc1-2 35.5 µM
CN(C(=O)NC(=O)C1=C(N2CCOCC2)/C(=C/c2ccccc2)CC1)S(C)(=O)=O 39.8 µM
Nc1ccc2nc(-c3ccccc3)sc2c1 35.5 µM
CC(C)c1cc(=O)oc2c3c4c(cc12)CCCN4CCC3 35.5 µM
c1ccc2c(NCC3CCCO3)nc(N3CCCCC3)nc2c1 (stereo not given) 39.8 µM
Cc1cc(C(F)(F)F)c(C#N)c(=O)[nH]1 31.6 µM
COc1ccc(-c2cc(C(F)(F)F)n3nc(C(=O)NCCN4CCOCC4)cc3n2)cc1 44.7 µM
COc1cccc(-c2nc(N3CCN(Cc4ccccc4)CC3)c3ccccc3n2)c1O 39.8 µM
COc1ccc(/C=C/c2nnc(NC(=O)COc3cccc(C)c3)s2)cc1 31.6 µM
COC(=O)c1cc2c(s1)-c1ccccc1OC2 35.5 µM
CN1c2ccccc2-c2nc3ccccc3n2C1c1cccs1 (stereo not given) 35.5 µM
O=C(O)CCn1cc(C2CC(c3ccccc3)=NN2c2ccccc2)c(-c2ccccc2)n1 (stereo not given) 31.6 µM
CCOP(=O)(OCC)c1nc(-c2cccc3ccccc23)oc1NCc1ccc(OC)cc1 35.5 µM
CC(C)C(=O)Nc1c2c(nc3ccccc13)N(C)CC2 35.5 µM
O=c1oc2c(CN3CCCCC3)c(O)ccc2c2c1CCCCC2 35.5 µM
Cn1c(C(=O)NCC2CCCO2)cc2c(=O)n3ccccc3nc21 (stereo not given) 31.6 µM
Cc1ccc(C2N(C)c3ccccc3-c3nc4ccccc4n32)o1 (stereo not given) 39.8 µM
CCCCn1nc(C(=O)Oc2ccc3c(C)cc(=O)oc3c2)c2ccccc2c1=O 35.5 µM
Cc1cc(-n2c(=O)c(C#N)cc3c(=O)n4cccc(C)c4nc32)no1 35.5 µM
COCCn1c(N)c(C(=O)OCc2ccccc2)c2nc3ccccc3nc21 31.6 µM
COc1cc(C(=O)Nc2cc(-c3cn4cccnc4n3)ccc2C)cc(OC)c1OC 35.5 µM
O=C1NC(c2ccco2)Nc2sc3c(c21)CCN(Cc1ccccc1)C3 (stereo not given) 35.5 µM
O=C(Nc1c2ccccc2nc2ccccc12)C(Cl)(Cl)Cl 35.5 µM
Fc1ccc(CSc2nnc(-c3cc4c(s3)-c3ccccc3CC4)o2)cc1 28.2 µM
Cc1cc(C)c2c(n1)nn1c(NCCOCCO)cc(C)nc21 35.5 µM
COc1ccc2cc3cc(C(=O)NCC4CCCO4)oc3nc2c1 (stereo not given) 35.5 µM
CCCCOc1ccccc1C1C(C(=O)OC)=CN(CC)C=C1C(=O)OC 35.5 µM
CCOC(=O)c1c(N)n(C2CC(C)(C)NC(C)(C)C2)c2nc3ccccc3nc12 31.6 µM
Clc1ccc(-c2nc3ncccn3c2Cl)cc1 22.4 µM
CCCCNC(=O)CCC(=O)Nc1ccc2nc(N3CCCCC3)cc(C)c2c1 25.1 µM
CCc1nnc(NC(=O)CSc2nc(C)c3c(c2C#N)CCCC3)s1 35.5 µM
CCCn1c(=N)c(C(=O)NC2CCCC2)cc2c(=O)n3cccc(C)c3nc21 28.2 µM
COc1cccc(-c2ccc(C#N)c(=O)[nH]2)c1 39.8 µM
c1ccc(Cn2c(-c3ccco3)nc3nc4ccccc4nc32)cc1 35.5 µM
O=C(NCCN1CCOCC1)c1cc2c(=O)n3ccccc3nc2n1Cc1ccccc1 35.5 µM
N#Cc1c(C(F)(F)F)cc(-c2ccc(Cl)cc2)[nH]c1=O 39.8 µM
CCCCCn1c(N)c(C#N)c2nc3ccccc3nc21 35.5 µM
N#Cc1c(C(F)(F)F)cc(-c2ccccc2)[nH]c1=O 35.5 µM
CCC(N=c1cc(-c2ccc(OC)cc2)oc2ccc(C)cc12)C(=O)O (stereo not given) 31.6 µM
CCOC(=O)CC1C(=O)NCCN1C(=O)c1cc2c(=O)n3cccc(C)c3nc2s1 (stereo not given) 31.6 µM
Cn1c(C(=O)N2COCC2(C)C)cc2c(=O)n3ccccc3nc21 35.5 µM
CCCCc1c(C)c(C#N)c2[nH]c3ccccc3n2c1=O 22.4 µM
COc1ccc(F)cc1CN1CCN(c2cc(C)nc3c4c(C)cc(C)nc4nn23)CC1 35.5 µM
COCCCNC(=O)CCC(=O)Nc1ccc2nc(N3CCOCC3)cc(C)c2c1 28.2 µM
CCOC(=O)c1cnc2cc(C)ccn2c1=O 35.5 µM
COc1ccc(-n2c(N)c(C(=O)NCC3CCCO3)c3nc4ccccc4nc32)c(OC)c1 (stereo not given) 31.6 µM
CCOC(=O)C1=C(C)NC2=C(C(=O)CC(C)(C)C2)C1c1cccc(C)n1 (stereo not given) 35.5 µM
Cc1cc2c(C)cc(=O)oc2c2c1NCCC2 35.5 µM
C/C(=N\NC(=O)CC#N)c1cc2ccc(O)cc2oc1=O 35.5 µM
